PubChem BioAssay (NCATS)
Records with an inconclusive call do not appear. Activity calls are given as the source filed them. Calls come from the whole dose curve; as a rule, active = well fitted curve in the direction sought with a large enough effect; inconclusive = small, poorly fitted or top-dose-only effect, or another doubt; inactive = no such curve, though single readings can be large; an effect the other way counts as inactive or inconclusive.

Columns and labels:
[1] = Quantitative highthroughput screen to assess conditional lethalithy of NOMO1 cells grown in RPMI1640 with untreated serum (RPMI+s) (AID 1963876); note: nearly all actives have a fitted effect of over 35% in size;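 for viability: 100% = DMSO wells and 0% = empty wells without cells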
Outline: (§1)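 Each medium arm—HPLM with 10% dialyzed FBS, or RPMI1640 with 5 mM glucose and 10% untreated or dialyzed FBS—was screened against an 11-point, 3-fold compound titration for 48 h at 37 °C, with CellTiter-Glo luminescence as endpoint.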

[2] = Quantitative highthroughput screen to assess conditional lethalithy of NOMO1 cells grown in RPMI1640 with dialyzed fetal bovine serum (RPMI+ds) (AID 1963877); note: nearly all actives have a fitted effect of over 30% in size;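 for viability: series mostly up to about 46 µM; 100% = DMSO control wells and 0% = empty wells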
Outline: as §1

[3] = Quantitative highthroughput screen to assess conditional lethalithy of NOMO1 cells grown in Human Plasma-Like Medium with dialyzed fetal bovine serum (HPLM+ds) (AID 1963878); note: nearly all actives have a fitted effect of over 35% in size;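 for viability: 100% = DMSO wells and 0% = empty wells on each plate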
Outline: as §1

[4] = Quantitative highthroughput screen to assess conditional lethalithy of P12 Ichikawa cells grown in Human Plasma-Like Medium with dialyzed fetal bovine serum (HPLM+ds) (AID 1963879); conditions: Potency: viability; note: nearly all actives have a fitted effect of over 35% in size; for viability: series mostly up to about 46 µM
Outline: as §1

[5] = Quantitative highthroughput screen to assess conditional lethalithy of P12 Ichikawa cells grown in RPMI1640 with dialyzed fetal bovine serum (RPMI+ds) (AID 1963880); conditions: Potency: P12-Ichikawa viability; note: nearly all actives have a fitted effect of over 35% in size;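 for viability: 100% = DMSO wells and 0% = empty wells on each plate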
Outline: as §1

[6] = Quantitative highthroughput screen to assess conditional lethalithy of P12 Ichikawa cells grown in RPMI1640 with untreated serum (RPMI+s) (AID 1963881); conditions: Potency: viability; note: nearly all actives have a fitted effect of over 35% in size;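 for viability: series mostly up to about 46 µM; 100% = DMSO wells and 0% = empty wells without cells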
Outline: as §1

[7] = Quantitative highthroughput screen to assess conditional lethalithy of SEM cells grown in Human Plasma-Like Medium with dialyzed fetal bovine serum (HPLM+ds) (AID 1963882); note: nearly all actives have a fitted effect of over 35% in size; for viability: series mostly up to about 46 µM
Outline: as §1

[8] = Quantitative highthroughput screen to assess conditional lethalithy of SEM cells grown in RPMI1640 with unreated serum (RPMI+s) (AID 1963883); note: nearly all actives have a fitted effect of over 35% in size;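 for viability: 100% = DMSO wells and 0% = empty wells without cells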
Outline: as §1

[9] = Quantitative highthroughput screen to assess conditional lethalithy of SEM cells grown in RPMI1640 with dialyzed fetal bovine serum (RPMI+ds) (AID 1963884); note: nearly all actives have a fitted effect of over 35% in size;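 for viability: series mostly up to about 46 µM; 100% = DMSO control wells and 0% = empty wells without cells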
Outline: as §1

[10] = Cellular viability qHTS for adrenocortical cancer (ACC) cell line SW-13 (AID 1963989); conditions: SW-13 ACC cells viability, CellTiter-Glo, 48 h; activity (max response): hits give low values; note: nearly all actives have a fitted effect of over 65% in size;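 for activity (max response): cells grown in serum-free medium with ITS supplement; % is set by controls: 0 for no effect and ±100 for the full control effect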
Outline: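 Here, serum-free SW-13 cultures were dosed up to 46 uM. Following 48 h, ATP-dependent luminescence (CellTiter-Glo) reported viable cells, and logistic modeling produced IC50 values.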

[11] = Cellular viability qHTS for adrenocortical cancer (ACC) cell line NCI-H295R (AID 1963990); note: nearly all actives have a fitted effect of over 60% in size
Outline: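 Viability of NCI-H295R after 48 h of treatment (final up to 46 uM) measured through cellular ATP luminescence.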
Potency is the fitted concentration of half-maximal effect.

CN(C)CCN(Cc1ccc(Cl)cc1)c1ccccn1
inactive: Potency [1] | Potency [2] | Potency [3] | Potency [4] | Potency [5] | Potency [6] | Potency [7] | Potency [8] | Potency [9] | activity (max response) [10] -3.95%

COc1cc2ncn(-c3cc(OCc4ccccc4S(C)(=O)=O)c(C#N)s3)c2cc1OC
inactive: Potency [1] | Potency [2] | Potency [3] | Potency [4] | Potency [5] | Potency [6] | Potency [7] | Potency [8] | Potency [9] | activity (max response) [10] -11.8%

Cc1csc(NC(=O)c2sc3nc4c(c(C(F)(F)F)c3c2N)CCC4)n1
inactive: Potency [1] | Potency [2] | Potency [3] | Potency [4] | Potency [5] | Potency [6] | Potency [7] | Potency [8] | Potency [9] | activity (max response) [10] -2.72% | Potency [11]

CC(C)(O)[C@H]1CC[C@@](C)([C@H]2[C@@H](O)C[C@@]3(C)[C@@H]4C[C@H](O[C@@H]5O[C@H](CO)[C@@H](O)[C@H](O)[C@@H]5O)[C@H]5C(C)(C)[C@@H](O[C@@H]6OC[C@@H](O)[C@H](O)[C@@H]6O)CC[C@@]56C[C@@]46CC[C@]23C)O1
inactive: Potency [1] | Potency [2] | Potency [3] | Potency [4] | Potency [5] | Potency [6] | Potency [7] | Potency [8] | Potency [9]

COc1cccc(Nc2c(C(N)=O)cnc3c(C)cc(S(=O)(=O)c4cccc(C(=O)N(C)C)c4)cc23)c1
inactive: Potency [1] | Potency [2] | Potency [3] | Potency [4] | Potency [5] | Potency [6] | Potency [7] | Potency [8] | Potency [9] | activity (max response) [10] 11.8% | Potency [11]

NC(=O)c1ccc(-c2nc(-c3ccc4c(c3)OCCO4)c(-c3ccccn3)[nH]2)cc1
inactive: Potency [1] | Potency [2] | Potency [3] | Potency [4] | Potency [5] | Potency [6] | Potency [7] | Potency [8] | Potency [9] | activity (max response) [10] -9.07%

CN[C@@H]1[C@@H](O)[C@@H](O[C@@H]2[C@@H](O)[C@H](O[C@H]3O[C@H](CN)[C@@H](O)[C@H](O)[C@@H]3O)[C@@H](N)C[C@@H]2NC(=O)[C@@H](O)CN)OC[C@]1(C)O
inactive: Potency [1] | Potency [2] | Potency [3] | Potency [4] | Potency [5] | Potency [6] | Potency [7] | Potency [8] | Potency [9]

O=C1NCCc2[nH]c(-c3ccncc3)cc21
active: Potency [1] 18.7 µM | Potency [2] 20.9 µM | Potency [3] 18.7 µM | Potency [4] 16.6 µM | Potency [5] 14.8 µM | Potency [6] 14.8 µM | Potency [7] 13.2 µM | Potency [8] 13.2 µM | Potency [9] 14.8 µM | Potency [10] 7.94 µM | Potency [11] 7.08 µM

CC(C)(O)CC[C@@H](O)[C@](C)(O)[C@H]1CC[C@@]2(O)C3=CC(=O)[C@@H]4C[C@@H](O)[C@@H](O)C[C@]4(C)[C@@H]3CC[C@]12C
inactive: Potency [1] | Potency [2] | Potency [3] | Potency [4] | Potency [5] | Potency [6] | Potency [7] | Potency [8] | Potency [9]
